# Source: the supplement of paper PMC10338343
# ± gives the standard deviation.
# Tested on: MILI (PIWIL2) piRISC loaded with L1MC piRNA (26 nt)
# Experiment: pre-steady-state target cleavage rate (min^-1); guide: L1MC piRNA 5'p-UAACUAAAUACUAUGCAAGCUGUAGG; MIWI and MILI are mouse PIWI proteins and EfPiwi is from a freshwater sponge; tags in brackets are library labels; higher = faster piRNA-guided slicing of the target
# Details: auxiliary factor: 500 nM mouse GTSF1
# In short: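 Cleave-'n-Seq: a transcribed, DNA-blocked target RNA library (0.1 nM) was mixed with 1 nM active affinity-purified piRISC carrying one synthetic guide, with or without 500 nM GTSF1 partner protein, in HEPES–potassium acetate buffer at 33 °C for 0–8 or 0–960 min. Uncleaved targets were sequenced and normalised to depth and to weakly complementary targets. Three trials were pooled, and k3 was capped at 0.0001 min^-1. The pre-steady-state cleavage rate came from a burst-and-steady-state fit.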
row,Sequence,pre-steady-state target cleavage rate
1,UCCUCCUACAGCUUGCAUAGUUAAAUCAAA [g10:g26:cont:t1A],0.0191 ± 0.0072
2,UCCUGGAUGUCGAACCAUUGUAUAUAGUUA,< 0.0001
3,UCCUGGAUGAGCUUGCUUAGUAUUUACAAA,0.0262 ± 0.011
4,UCCUGGAUCAGCUUGCAAUGUAUUUACAAA,0.0196 ± 0.0061
5,UCCUGGAUGUGCUUGCAUAGUAUUUUCAAA,0.00462 ± 0.0044
6,UCCUGGAUGAGCUUGCAUAGUAUAUUAGUUA,0.158 ± 0.017
7,UCCUGGAACAGCUUGCAUAGUUUUUUCAAA,0.00594 ± 0.0037
8,UCCUGGAUGUCCUUGCUAAGUAUUUAGUUA,0.00944 ± 0.0051
9,UCCUGGAUGUCGAUGCUUAGUAUAUAGUUA,0.0304 ± 0.0073
10,UCCUGCUACAGCUUGCAUAGUUAUUUCAAA,0.0109 ± 0.0051
11,UCCUGGUACAGCUUGCAUAGUAUUAUGAAA,0.00782 ± 0.0056
12,UCCUGGAACACGUUGCAUAGUAUUUACAAA,0.0879 ± 0.017
13,UCCUGGAUGUCGUUGCAUAGAAUUUAGUUA,0.00458 ± 0.0035
14,UCCUGGAUGUCGAUGCAUAGUAUUUAGAAA,0.0516 ± 0.015
15,UCCUGGAUCAGCUUGCAUAGAAUUUACAAA,0.00722 ± 0.0036
16,UCCUGGAUGAGCAUCCAUAGUAUUUAGUUA,0.231 ± 0.059
17,UCCUGGAACAGCUUGCAUAUAUUUAGUUA,0.0331 ± 0.0059
18,UCCUGGAUGUCGUUCCAUAGUAUUUAGUUA,0.00992 ± 0.0041
19,UCCUGGAUGAGCUUGCAUUGUAUUUACUUA,0.031 ± 0.012
20,UCCUGCUACAGCUUGCAAUGUAUUUAGAAA,0.0407 ± 0.013
21,UCCUGGUACAGCUUGCUAAGUAUUUACAAA,0.0119 ± 0.0056
22,UCCUGGAACAGCUUGCAUAGUUUAUAGUUA,0.029 ± 0.0097
23,UCCUGGAUCAGCUUGCAUAGUAUUAUCAAA,0.0975 ± 0.021
24,UCCUGGAUGUCCUUGCAUAGUAUAAUGUUA,0.0286 ± 0.011
